Reference: PMC11006913
Where a chain is given by its changes, count along the chain named.

What was measured:
Assay in all cases: PBM; 200 nM protein, PBS
Settings in all cases: dsDNA, one strand shown
[1] = biological target: HOXB4 (Homo sapiens, UniProt P17483 148-234)
[2] = biological target: HOXB9 (Homo sapiens, UniProt P17482 171-250, T197M)
[3] = biological target: HOXC9 (Homo sapiens, UniProt P31274 178-260, K195R)
[4] = biological target: T1, VENTX (Homo sapiens, UniProt O95231 78-163)
T1 sequence: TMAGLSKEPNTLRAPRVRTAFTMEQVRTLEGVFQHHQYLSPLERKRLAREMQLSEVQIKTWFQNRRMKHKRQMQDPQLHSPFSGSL

[5] = biological target: T2, PAX4 (Homo sapiens, UniProt O43316 9-242, R200K)
T2 sequence: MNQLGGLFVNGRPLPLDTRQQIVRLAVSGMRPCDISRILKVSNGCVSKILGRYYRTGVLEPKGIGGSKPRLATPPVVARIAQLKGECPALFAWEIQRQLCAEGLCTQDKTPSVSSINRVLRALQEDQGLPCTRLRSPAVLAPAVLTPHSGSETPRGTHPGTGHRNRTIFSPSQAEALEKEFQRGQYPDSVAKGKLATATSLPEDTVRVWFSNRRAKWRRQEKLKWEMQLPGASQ

[6] = biological target: T3, PAX4 (Homo sapiens, UniProt O43316 9-242)
T3 sequence: T2 sequence with K192R

[7] = biological target: HOXB9 (Homo sapiens, UniProt P17482 171-250)
Sequence of HOXB9 (Homo sapiens, UniProt P17482 171-250) (P17482 171-250): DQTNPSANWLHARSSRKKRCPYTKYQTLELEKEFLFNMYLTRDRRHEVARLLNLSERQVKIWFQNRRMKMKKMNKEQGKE

[8] = biological target: HOXC9 (Homo sapiens, UniProt P31274 178-260)
Sequence of HOXC9 (Homo sapiens, UniProt P31274 178-260) (P31274 178-260): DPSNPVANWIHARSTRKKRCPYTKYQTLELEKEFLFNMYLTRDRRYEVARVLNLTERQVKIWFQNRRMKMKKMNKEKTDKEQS

[9] = biological target: HOXC9 (Homo sapiens, UniProt P31274 178-260, R193K)
Sequence of HOXC9 (Homo sapiens, UniProt P31274 178-260, R193K) (P31274 178-260 R193K): as the sequence (P31274 178-260) above, with R16K counted along it

[10] = biological target: T4, PAX4 (Homo sapiens, UniProt O43316 9-242, F177V)
T4 sequence: T2 sequence with F169V, K192R

[11] = biological target: HOXC10 (Homo sapiens, UniProt Q9NYD6 254-340, K271E)
Sequence of HOXC10 (Q9NYD6 254-340 K271E): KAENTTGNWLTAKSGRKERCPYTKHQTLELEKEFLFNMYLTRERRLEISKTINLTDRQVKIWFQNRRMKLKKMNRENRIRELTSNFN

[12] = biological target: T5, PAX4 (Homo sapiens, UniProt O43316 9-242, F177Y)
T5 sequence: T2 sequence with F169Y, K192R

[13] = biological target: VAX1 (Homo sapiens, UniProt Q5SQQ9 86-172)
Sequence of VAX1 (Q5SQQ9 86-172): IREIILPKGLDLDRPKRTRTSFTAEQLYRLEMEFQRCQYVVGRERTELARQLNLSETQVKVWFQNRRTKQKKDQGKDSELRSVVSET

[14] = biological target: HOXB9 (Homo sapiens, UniProt P17482 171-250, R186Q)
Sequence of HOXB9 (Homo sapiens, UniProt P17482 171-250, R186Q) (P17482 171-250 R186Q): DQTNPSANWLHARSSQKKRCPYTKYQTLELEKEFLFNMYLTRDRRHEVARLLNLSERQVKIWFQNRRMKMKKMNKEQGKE

[15] = biological target: HOXC9 (Homo sapiens, UniProt P31274 178-260, R222W)
Sequence of HOXC9 (Homo sapiens, UniProt P31274 178-260, R222W) (P31274 178-260 R222W): as the sequence (P31274 178-260) above, with R45W counted along it

[16] = biological target: T6, PAX4 (Homo sapiens, UniProt O43316 9-242, R227W)
T6 sequence: T2 sequence with K192R, R219W

[17] = biological target: HOXA2 (Homo sapiens, UniProt O43364 129-215, Y150S)
Sequence of HOXA2 (Homo sapiens, UniProt O43364 129-215, Y150S) (O43364 129-215 Y150S): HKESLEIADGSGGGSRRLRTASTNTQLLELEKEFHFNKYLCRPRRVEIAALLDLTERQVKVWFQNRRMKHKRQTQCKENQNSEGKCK

[18] = biological target: HOXA2 (Homo sapiens, UniProt O43364 129-215)
Sequence of HOXA2 (Homo sapiens, UniProt O43364 129-215) (O43364 129-215): as the sequence (O43364 129-215 Y150S) above, with S22Y counted along it

[19] = biological target: HOXB6 (Homo sapiens, UniProt P17509 132-218)
Sequence of HOXB6 (P17509 132-218): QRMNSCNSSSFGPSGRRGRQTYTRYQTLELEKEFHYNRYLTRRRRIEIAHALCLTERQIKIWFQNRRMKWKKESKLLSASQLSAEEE

Sequence of HOXB4 (P17483 148-234): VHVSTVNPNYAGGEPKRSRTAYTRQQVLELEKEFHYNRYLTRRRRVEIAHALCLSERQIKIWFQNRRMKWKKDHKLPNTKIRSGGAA
Sequence of HOXB9 (Homo sapiens, UniProt P17482 171-250, T197M) (P17482 171-250 T197M): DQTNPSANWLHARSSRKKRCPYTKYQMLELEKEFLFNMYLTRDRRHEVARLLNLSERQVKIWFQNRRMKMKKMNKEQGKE
Sequence of HOXC9 (Homo sapiens, UniProt P31274 178-260, K195R) (P31274 178-260 K195R): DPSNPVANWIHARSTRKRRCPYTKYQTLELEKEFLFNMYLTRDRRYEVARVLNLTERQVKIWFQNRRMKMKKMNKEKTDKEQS

Row | Sequence | binding signal [1] | binding signal [2] | binding signal [3] | binding signal [4] | binding signal [5] | binding signal [6] | binding signal [7] | binding signal [8] | binding signal [9] | binding signal [10] | binding signal [11] | binding signal [12] | binding signal [13] | binding signal [14] | binding signal [15] | binding signal [16] | binding signal [17] | binding signal [18] | binding signal [19]
1 | ATCAATTA | 13.4 upbm affinity estimate (log intensity, higher = more binding, comparable within an allelic series) | 10.1 upbm affinity estimate (log intensity, higher = more binding, comparable within an allelic series) | 12.5 upbm affinity estimate (log intensity, higher = more binding, comparable within an allelic series) | 12.7 upbm affinity estimate (log intensity, higher = more binding, comparable within an allelic series) | 11.8 upbm affinity estimate (log intensity, higher = more binding, comparable within an allelic series) | 12.4 upbm affinity estimate (log intensity, higher = more binding, comparable within an allelic series) | 11.7 upbm affinity estimate (log intensity, higher = more binding, comparable within an allelic series) | 12.6 upbm affinity estimate (log intensity, higher = more binding, comparable within an allelic series) | 12.6 upbm affinity estimate (log intensity, higher = more binding, comparable within an allelic series) | 10.7 upbm affinity estimate (log intensity, higher = more binding, comparable within an allelic series) | 11.9 upbm affinity estimate (log intensity, higher = more binding, comparable within an allelic series) | 11.2 upbm affinity estimate (log intensity, higher = more binding, comparable within an allelic series) | 13.3 upbm affinity estimate (log intensity, higher = more binding, comparable within an allelic series) | 11.5 upbm affinity estimate (log intensity, higher = more binding, comparable within an allelic series) | 11.1 upbm affinity estimate (log intensity, higher = more binding, comparable within an allelic series) | 11 upbm affinity estimate (log intensity, higher = more binding, comparable within an allelic series) | 10.9 upbm affinity estimate (log intensity, higher = more binding, comparable within an allelic series) | 12.7 upbm affinity estimate (log intensity, higher = more binding, comparable within an allelic series) | 12.1 upbm affinity estimate (log intensity, higher = more binding, comparable within an allelic series)
2 | CTAATTAC | 13.6 upbm affinity estimate (log intensity, higher = more binding, comparable within an allelic series) | 10.1 upbm affinity estimate (log intensity, higher = more binding, comparable within an allelic series) | – | 13.2 upbm affinity estimate (log intensity, higher = more binding, comparable within an allelic series) | 12 upbm affinity estimate (log intensity, higher = more binding, comparable within an allelic series) | 12.5 upbm affinity estimate (log intensity, higher = more binding, comparable within an allelic series) | – | – | – | 10.6 upbm affinity estimate (log intensity, higher = more binding, comparable within an allelic series) | 12 upbm affinity estimate (log intensity, higher = more binding, comparable within an allelic series) | 11.1 upbm affinity estimate (log intensity, higher = more binding, comparable within an allelic series) | 14 upbm affinity estimate (log intensity, higher = more binding, comparable within an allelic series) | – | – | 11.1 upbm affinity estimate (log intensity, higher = more binding, comparable within an allelic series) | 10.9 upbm affinity estimate (log intensity, higher = more binding, comparable within an allelic series) | 13.4 upbm affinity estimate (log intensity, higher = more binding, comparable within an allelic series) | 12.3 upbm affinity estimate (log intensity, higher = more binding, comparable within an allelic series)
3 | AGCAATTA | 13 upbm affinity estimate (log intensity, higher = more binding, comparable within an allelic series) | 9.96 upbm affinity estimate (log intensity, higher = more binding, comparable within an allelic series) | – | 12.4 upbm affinity estimate (log intensity, higher = more binding, comparable within an allelic series) | – | – | – | – | – | – | 11.8 upbm affinity estimate (log intensity, higher = more binding, comparable within an allelic series) | – | 12.9 upbm affinity estimate (log intensity, higher = more binding, comparable within an allelic series) | – | – | – | 10.8 upbm affinity estimate (log intensity, higher = more binding, comparable within an allelic series) | 12.5 upbm affinity estimate (log intensity, higher = more binding, comparable within an allelic series) | 12 upbm affinity estimate (log intensity, higher = more binding, comparable within an allelic series)
